Source: PubChem
DAX1 inh-1 – blocks DAX1 repression of SF-1 activated StAR promoter. HEK293T StAR-luciferase reporter, SF-1/DAX-1 repression relief. hit rate 1.1% among 370,000. inhibition, % at 6.8 µM. AID 652010;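 active = inhibition above the mean over all tested compounds plus 3 SD, cut at about 3.6% in these data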;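 note: 0% = DAX-1 cells with DMSO and 100% = cells lacking DAX-1 with DMSO; higher inhibition means more luminescence from relief of DAX-1 repression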
ssDAF12 agonist – activators of S. stercoralis DAF-12 nuclear receptor; HEK293 ssDAF-12/GRIP1 lit1-tk-luc reporter, luminescence; % of 3 µM dafachronic acid response; activation, % at 6.8 µM; hit rate 1% among 370,000; AID 652126;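 active = activation above the mean over all tested compounds plus 3 SD, cut at about 0.9% in these data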;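 note: 0% = DMSO-only wells and 100% = 3 µM delta7-dafachronic acid wells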
DAX1 inh-2 – inhibitors of human orphan nuclear receptor DAX1 (NR0B1); P51843; HEK293 Gal4-DAX1 luciferase reporter, luminescence; inhibition, % at 6.75 µM; hit rate 0.99% among 340,000;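 active = inhibition above the mean over all tested compounds plus 3 SD, cut at about 4.2% in these data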;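 note: 0% = DAX1-transfected cells with DMSO and 100% = empty-vector control cells with DMSO; inhibition shows as a rise in luminescence from relieved DAX1 repression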
Target sequence (P51843 207-470 limits assumed): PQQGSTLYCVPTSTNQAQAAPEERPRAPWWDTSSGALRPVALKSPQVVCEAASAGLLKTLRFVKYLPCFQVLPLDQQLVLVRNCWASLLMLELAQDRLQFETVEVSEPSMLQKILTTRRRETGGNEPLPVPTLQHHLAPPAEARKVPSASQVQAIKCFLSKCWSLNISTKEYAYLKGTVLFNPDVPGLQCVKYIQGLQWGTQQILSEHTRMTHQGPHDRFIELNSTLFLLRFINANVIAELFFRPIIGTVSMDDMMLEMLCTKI
hcDAF12 agonist – activates DAF-12 receptor from parasite H. contortus | HEK293 hcDAF-12 lit1-tk-luc reporter, luminescence; 0% DMSO, 100% Δ7-dafachronic acid | activation, % at 6.8 µM | hit rate 1.4% among 370,000;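 active = activation above the mean of all tested compounds plus 3 SD, cut at about 5.5% in these data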;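 note: 100% = response to 3 µM Δ7-dafachronic acid high control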
hgDAF12 agonist – activates the H. glycines DAF-12 receptor ligand-binding domain | AID 687014 | activation, % at 6.8 µM | HEK293 GAL4-hgDAF12 UAS-luciferase reporter, agonist luminescence; normalized to butyrate control | hit rate 1.8% among 370,000;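 active = activation above a cutoff set at the mean of all screened compounds plus 3 SD, cut at about 10% in these data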;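 note: 0% = DMSO wells and 100% = sodium butyrate wells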
Numbers without * were called inactive; / = no result given. In the library only some 4.1% were active in any assay of this set; here they are far more common.

SMILES	DAX1 inh-1	ssDAF12 agonist	DAX1 inh-2	hcDAF12 agonist	hgDAF12 agonist
O=C(NCCc1c[nH]c2ccccc12)/C(=C/c1cccnc1)NC(=O)c1ccco1	-1	0	4.5*	0	-2
CC(C)(C)c1ccc(OCC(=O)Nc2ccncc2)cc1	0	-1	-2	2	2
CC(=O)Nc1ccc(/C(C)=N/NC(=O)c2ccncc2)cc1	0	-1	0	-1	2
CCOC(=O)c1c(C)nn(-c2ccc(NC(=O)/C=C/C(=O)O)cc2)c1C	-2	-4	-5	-8	-14
C=CCN1[C@H](C)COc2cc(N3CCSCC3)ccc2S1(=O)=O	-1	-2	/	-2	0
COc1ccc(S(=O)(=O)N2CCN(C(=O)CCSc3ccccc3)CC2)cc1	-2	-1	1	0	1
O=C(NCC1CCN(C(=O)C(=O)c2cc3ccccc3o2)CC1)c1ccc2c(c1)OCCCO2	1	-1	/	0	0
O=C(Cn1cc2c(n1)CCCC2)N1CCc2ccccc21	0	1	4.5*	1	-4
NC(=O)c1ccc(NC(=O)COC(=O)CC2Sc3ccccc3NC2=O)cc1 (stereo unspecified)	2	1.2*	1	4	3
COC(=O)c1c(C)c[nH]c1C	1	-1	5.3*	-1	2
CN(Cc1ccccc1)S(=O)(=O)c1cccc(C(=O)OCc2ccc(C(F)(F)F)cc2)c1	-1	-1	/	1	1
CCC(=O)Nc1ccc(CCC(=O)N2CCCC2)cc1	0	-1	5.5*	0	0
CCn1cc(C(=O)N2CC(C)CC(C)C2)c(=O)c2cc(S(=O)(=O)N(C)C)ccc21 (stereo unspecified)	-1	-1	-1	-2	-2
COc1cc(C)ccc1OCc1cc(C(=O)N(C)CCCN2CCOCC2)no1	1	1.8*	2	5	10*
Cc1ccc(NC(=O)NNC(=O)CSC2CCc3ccccc32)c(C)c1 (stereo unspecified)	2	0	/	2	-1
O=C(Nc1nc(-c2cccc(Br)c2)cs1)Oc1ccccc1	0	-1	1	4	4
O=C(Nc1cccc2ccccc12)c1ccc(F)cc1	1	0	0	0	7
c1cncc(Nc2nc(-c3ccncc3)cs2)c1	-1	-1	2	0	2
Cc1nn2c(-c3ccc(F)cc3)ccnc2c1Cl	0	-1	1	-1	-1
CC(C)NC(=O)CSc1nc(-c2ccccc2)cs1	3	-1	4.7*	1	11*
O=C(NCCCN1CCCC1=O)c1cc(-c2ccc3c(c2)OCO3)nc2ccccc12	0	1.0*	0	2	-3
CCc1ccc(Nc2nnc(SCC(=O)Nc3sccc3C(N)=O)s2)cc1	0	-1	-1	2	8
O=C(O)c1cccc2c1-c1ccccc1/C2=N\Nc1ccccc1	1	0	5.4*	4	8
O=c1oc2ccccc2cc1-c1ccccc1	1	0	6.0*	0	6
C=CCNc1oc(/C=C/c2ccccc2)nc1C#N	3.9*	0.9*	3	5	9
SMILES	DAX1 inh-1	ssDAF12 agonist	DAX1 inh-2	hcDAF12 agonist	hgDAF12 agonist
Cc1ccccc1NC(=O)Cc1nc(COC(=O)c2nccnc2N)cs1	-1	-1	0	0	1
COC1C(O)C(O)C(O)C(O)C1O (stereo unspecified)	0	-1	4.9*	0	0
O=C(COc1cccnc1[N+](=O)[O-])Nc1ccc2c(c1)CCC2	1	-1	1	-1	3
O=C(N/N=C/c1ccc(Cl)cc1Cl)c1ccncc1	-1	-1	1	-2	3
C[C@@H]1CN([C@@H](C)CO)C(=O)CCCn2nncc2CO[C@@H]1CN(C)C(=O)Nc1ccnc(N2CCOCC2)c1	1	-1	6.2*	0	0
NNC(=O)c1ccc(Cn2cc(Br)cn2)o1	0	-1	4.5*	-1	3
O=C(CSc1nnc(NC(=O)c2ccc3c(c2)OCO3)s1)NCc1ccco1	2	0	-2	5.9*	13*
COc1ccc2[nH]c3c(c2c1)CCN[C@]31C(=O)N(C)c2ccc(Br)cc21	-1	1.1*	/	4	-2
CCCCCCC[C@@H](C/C=C/CCC(=O)N(C)C/C(=C/Cl)C/C(=C\C(=O)N1C[C@H](O)CC1=O)OC)OC	-2	-2	-1	-2	-4
COc1ccc(NC(=O)C2Cc3c(-c4cccc(C(N)=O)c4)ccnc3O2)cc1 (stereo unspecified)	-2	-1	/	-2	-2
CC(C)CN1C(=O)[C@@]2(CC(=O)N(C)C2c2ccccc2)c2cc(-n3cc(CCCC#N)nn3)ccc21 (stereo partly specified)	1	-1	/	-2	0
CCOC(=O)C1CCCN(CC(=O)Nc2cc(C)cc(C)c2)C1 (stereo unspecified)	1	-1	0	0	1
O=C(NC(=S)Nc1ccc(Br)cn1)c1cncc(Br)c1	0	-1	0	-1	0
O=C(NCc1ccc2c(c1)CCO2)Nc1ccccc1	2	-1	3	0	12*
Cc1occc1C(=O)Nc1ccccc1NC(=O)c1ccoc1C	0	-1	0	2	-2
CCc1nc2c(OCC3COc4ccccc4O3)cccn2c1N(C)C(=O)c1ccccc1F (stereo unspecified)	0	-1	/	-2	-2
CCCCCCCCN1C(=O)[C@@H](CC(=O)NCc2cccc(C(F)(F)F)c2)C[C@@]2(C(=O)OC)C1=C[C@H](C1CCCC1)O[C@@H]2C	0	-1	/	0	-1
NS(=O)(=O)c1ccc(N2N=C(c3ccccc3)CC2c2ccccc2)cc1 (stereo unspecified)	-1	-1	0	-1	3
O=C(O)c1ccc(NC2=C(Cl)C(=O)c3ccccc3C2=O)cc1	0	0.9*	3	6.7*	2
O=C(Nc1nnc(S(=O)(=O)Cc2ccc(F)cc2)s1)c1ccccc1F	0	1.3*	-1	-3	-1
Cc1ccc(C2(c3noc(CN(C)Cc4cccnc4)n3)CCCC2)cc1	0	-1	4.5*	-1	0
Cc1csc(NC(=O)c2nc3nc(C)cc(C)n3n2)n1	2	0	3	4	9
CCN(CC)CC(O)Cn1c(-c2cccc(Cl)c2)nc2cc(C)c(C)cc21 (stereo unspecified)	1	-1	4.2*	2	2
Cn1c(O)c(N=NC(=O)CNC(=O)c2ccco2)c2ccccc21	-1	0	-1	1	0
O=C(Nc1cnc2ccccn2c1=O)c1ccc(Cl)cc1	1	-1	3	1	13*
